Data as given in PubChem BioAssay (Tox21).
Records with an inconclusive call do not appear. Values without a mark were called inactive. The call rests on the fitted dose curve; in most records, active means well fitted cell-killing curve with a large enough effect in the repeat runs; inconclusive means weak or mixed curves, or effect the other way; inactive means flat fitted curve, though single readings scatter.

Experiment: qHTS RealTime-Glo MT Cell Viability Assay in HEK293 cells - 8 hour (AID 1224887); further: top concentration of the series differs between compounds; nearly all actives have a fitted effect of over 50% in size
Conditions: RealTime-Glo luminescence; series mostly up to 76.8 µM; activity change, negative = cytotoxicity: at the top concentration
Text: U.S. Tox21 Program National Center for Advancing Translational Sciences [NCATS] NIH Chemical Genomics Center [NCGC] U.S. Environmental Protection Agency [EPA] National Institutes of Environmental Health Sciences [NIEHS] National Toxicology Program [NTP] U.S. Food and Drug Administration [FDA] Tox21 Assay Overview: Measure of cell viability is critical in the cell-base assay. Analysis of cell viability is necessary for the characterization of cell responses to cytotoxic drugs and environmental stress. A RealTime-Glo MT Cell Viability Assay to monitor cell viability in real time of continues cell culture during 40 hours of compound treatment was used to screen Tox21 10K library compounds in Hek293 cells. The RealTime-Glo MT Cell Viability Assay is a nonlytic, homogeneous, bioluminescent method to measure cell viability in real time using a simple, plate-based method. The assay involves adding NanoLuc luciferase and a cell-permeant prosubstrate to cells in culture. Viable cells reduce the proprietary prosubstrate to generate a substrate for NanoLuc luciferase. This substrate diffuses from cells into the surrounding culture medium, where it is rapidly used by the NanoLuc Enzyme to produce a luminescent signal. The signal correlates with the number of viable cells, making the assay well suited for cytotoxicity studies.
Tox21 Assay Protocol Summary: The mixture of Hek293 cell suspension and reagents were dispensed at 600cells/6 ul/well in 1536-well tissue culture treated black solid bottom plates using a Multidrop dispenser. After the assay plates were incubated at a 37 C/5% CO2 incubator for 5 hours, 23 nL of compounds dissolved in DMSO, positive and negative controls was transferred to the assay plate by a pintool work station. The plates were incubated at 37 C for 40 hours. The luminescence intensity were measured at 0h, 8h, 16h, 24h, 32h and 40h time points using ViewLux plate reader during compound treatment.
On the % scale 0 is the no-effect control and ±100 the full control effect.

SMILES	activity change, negative = cytotoxicity
CCCSP(=O)(OCC)Oc1ccc(Br)cc1Cl (stereo not given)	-19.4% [at 35.3 µM]
COP(=S)(OC)Oc1c(Cl)cc(C)cc1Cl	-2.1%
CCN(CC)CCOC(=O)C(C)(c1ccccc1)c1ccccc1	-7.76% [at 35.3 µM]
Nc1cnn(-c2ccccc2)c(=O)c1Cl	16.8%
CC(=O)CC(c1ccc(Cl)cc1)c1c(O)c2ccccc2oc1=O (stereo not given)	-8.21%
CCCSC(=O)N(CCC)CCC	0.21%
COC(=O)C1=CCCN(C)C1	0.0398% [at 35.3 µM]
N#CCBr	14.8%
ClC(Br)Br	6.28%
CC1CCC(=O)O1 (stereo not given)	-8.4%
CCN(CC)c1nc(C)cc(OP(=S)(OC)OC)n1	-20.4%
CC(=O)CCc1ccc2c(c1)OCO2	-1.13%
CCCSP(=S)(OCC)Oc1ccc(Cl)cc1Cl (stereo not given)	-9.4%
O=[N+]([O-])c1cccc2c([N+](=O)[O-])cccc12	-20.5%
O=[N+]([O-])c1cccc2cccnc12	-5.26%
Oc1c(Cl)cccc1Cl	5.02%
O=P(O)(Oc1ccccc1)Oc1ccccc1	10.9%
[Cl][Sn]([Cl])([Cl])[Cl]	12.5%
CC(N)=S	8.38%
CN1CCC(N(Cc2ccccc2)c2ccccc2)CC1	4.4% [at 35.3 µM]

SMILES	activity change, negative = cytotoxicity
N#Cc1c(Cl)cccc1Cl	3.92%
Fc1cc(Br)ccc1CBr	10.9% [at 35.3 µM]
C1CCC(C2CCCCC2)CC1	-13.2%
ClCC(Cl)(Cl)Cl	-0.305%
CC(Cl)(Cl)[N+](=O)[O-]	0.464%
N#CCCC#N	0.297%
CCOC(=O)/C=C(C)/C=C/C[C@@H](C)CCCC(C)C	-2.93%
CNC(=O)Oc1ccc(N(C)C)c(C)c1	-5.55%
CN(C)CCc1ccc(O)cc1	20.4% [at 35.3 µM]
C[C@]1(O)CC[C@H]2[C@@H]3CCC4=CC(=O)CC[C@]4(C)[C@@]3(F)[C@@H](O)C[C@@]21C	-10.1%
O=CNC(N1CCN(C(NC=O)C(Cl)(Cl)Cl)CC1)C(Cl)(Cl)Cl (stereo not given)	-2.34%
CNC(=O)Oc1c(C(C)(C)C)cc(C)cc1C(C)(C)C	5.2%
CCCCN(CCCCO)N=O	4.34%
OCCSCSCCO	5.61%
CCOP(=S)(OCC)SCSc1ccc(Cl)cc1	-0.854%
O=c1oc2ccccc2c(O)c1C1CCCc2ccccc21 (stereo not given)	7.99%
C=C(C)[C@@H]1CC=C(C=O)CC1	-11.5%
CSc1ccc(C(=O)C(C)(C)N2CCOCC2)cc1	-3.58%
[As]#[In]	13.9%
O=C(O)c1cccc(Cl)c1	1.78%
